Measurements published in PubChem BioAssay AID1159580 (chemical genetic matrix, 2015).
Values joined by “and” are separate entries in the source; they are usually repeats but may differ in a detail not shown here. Equal values may be shown once. The campaign covered roughly 5,500 compounds. About 2,000 (36%) were called active. About 18% were inconclusive and are not listed. No stated cut-off is given here; in the data, active means normalized growth mostly below about 0.91 (no sharp cut-off); inconclusive means no clear call, values can overlap the other calls; inactive means mostly above about 0.92. This is one part of the list. Some structures have more than one record in an assay (separate samples or runs), and their calls can disagree.

Assay: chemical genetic growth profiling, strain panel (AID 1159580);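 further: tested at 20 µM; growth read once vehicle control cultures reached saturation at 30 °C; 1 = growth at the plate median or of vehicle wells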
Conditions: S. cerevisiae deletion strains, growth OD

Measured: normalized growth

O=c1[nH]cc(F)c(=O)[nH]1
active: locus YAL021C, strain ccr4, stronger effect = lower value 0.841 | locus YAL026C, strain drs2, stronger effect = lower value 0.445 | locus YAL030W, strain snc1, stronger effect = lower value 0.642 | locus YBL061C, strain skt5, stronger effect = lower value 0.689 | locus YBR009C, strain hhf1, stronger effect = lower value 0.458 | locus YBR021W, strain FUR4, stronger effect = lower value 0.81 | locus YBR023C, strain chs3, stronger effect = lower value 0.678 | locus YBR231C, strain swc5, stronger effect = lower value 0.639 | locus YBR279W, strain paf1, stronger effect = lower value 0.555 | locus YCL011C, strain gbp2, stronger effect = lower value 0.509 | locus YCL016C, strain dcc1, stronger effect = lower value 0.586 | locus YCL029C, strain bik1, stronger effect = lower value 0.717 | locus YCL061C, strain MRC1, stronger effect = lower value 0.702 | locus YCL069W, strain vba3, stronger effect = lower value 0.484 | locus YCR088W, strain abp1, stronger effect = lower value 0.651 | locus YDL035C, strain GPR1, stronger effect = lower value 0.591 | locus YDL040C, strain nat1, stronger effect = lower value 0.869 | locus YDL192W, strain arf1, stronger effect = lower value 0.715 | locus YDR001C, strain nth1, stronger effect = lower value 0.747 | locus YDR069C, strain doa4, stronger effect = lower value 0.636 | locus YDR101C, strain arx1, stronger effect = lower value 0.64 | locus YDR137W, strain rgp1, stronger effect = lower value 0.629 | locus YDR159W, strain sac3, stronger effect = lower value 1.3 [resistant] | locus YDR162C, strain NBP2, stronger effect = lower value 0.693 | locus YDR195W, strain ref2 0.63 | locus YDR297W, strain sur2, stronger effect = lower value 0.676 | locus YDR318W, strain mcm21, stronger effect = lower value 0.701 | locus YDR334W, strain swr1, stronger effect = lower value 0.741 | locus YDR335W, strain msn5, stronger effect = lower value 0.538 | locus YDR363W, strain ESC2, stronger effect = lower value 0.864 | locus YDR388W, stronger effect = lower value 0.753 | locus YDR392W, strain spt3, stronger effect = lower value 0.476 | locus YDR502C, strain sam2, stronger effect = lower value 0.657 | locus YEL003W, strain gim4, stronger effect = lower value 0.518 | locus YEL037C, strain rad23, stronger effect = lower value 0.539 | locus YEL061C, strain CIN8 (second series), stronger effect = lower value 0.728 | locus YER015W, strain faa2, stronger effect = lower value 0.702 | locus YER016W, strain bim1, stronger effect = lower value 0.629 | locus YER111C, strain swi4, stronger effect = lower value 0.858 | locus YER155C, strain BEM2 (second series), stronger effect = lower value 0.535 | locus YER167W, strain BCK2, stronger effect = lower value 0.795 | locus YFR010W, strain ubp6, stronger effect = lower value 0.598 | locus YGL078C, strain dbp3, stronger effect = lower value 0.571 | locus YGL086W, strain mad1, stronger effect = lower value 0.743 | locus YGL173C, strain kem1, stronger effect = lower value 0.719 | locus YGL227W, strain vid30, stronger effect = lower value 0.856 | locus YGL248W, strain PDE1, stronger effect = lower value 0.71 | locus YGL253W, strain hxk2, stronger effect = lower value 0.328 | locus YGR135W, strain pre9, stronger effect = lower value 0.871 | locus YGR252W, strain gcn5, stronger effect = lower value 0.757 | locus YHR027C, strain rpn1, stronger effect = lower value 0.625 | locus YHR030C, strain SLT2, stronger effect = lower value 0.918 and 0.61 | locus YHR079C, strain IRE1 (second series), stronger effect = lower value 0.665 | locus YHR079C, strain IRE1, stronger effect = lower value 0.553 | locus YHR129C, strain ARP1, stronger effect = lower value 0.896 | locus YHR142W, strain chs7, stronger effect = lower value 0.484 | locus YHR200W, strain rpn10, stronger effect = lower value 0.906 | locus YIL066C, strain RNR3, stronger effect = lower value 0.848 | locus YIL125W, strain kgd1, stronger effect = lower value 0.851 | locus YIR030C, strain dcg1, stronger effect = lower value 0.838 | locus YJL092W, strain hpr5, stronger effect = lower value 0.476 | locus YJL095W, strain BCK1 (second series), stronger effect = lower value 0.689 | locus YJL095W, strain BCK1, stronger effect = lower value 0.661 and 0.616 | locus YJL115W, strain asf1, stronger effect = lower value 0.697 | locus YJL129C, strain trk1, stronger effect = lower value 0.642 | locus YJL154C, strain vps35, stronger effect = lower value 0.756 | locus YJL164C, strain tpk1, stronger effect = lower value 0.463 | locus YJL166W, strain qcr8, stronger effect = lower value 0.577 | locus YJL187C, strain SWE1 (second series), stronger effect = lower value 0.722 | locus YJL187C, strain SWE1, stronger effect = lower value 0.77 | locus YJR043C, strain POL32, stronger effect = lower value 0.669 | locus YJR066W, strain TOR1, stronger effect = lower value 0.532 | locus YJR075W, strain HOC1, stronger effect = lower value 0.835
0.957 (inactive) and 0.85 (active): locus YDR150W, strain NUM1, stronger effect = lower value
inactive: locus YAL040C, strain CLN3, stronger effect = lower value 1.05 | locus YBR171W, strain sec66, stronger effect = lower value 1.09 | locus YBR229C, strain ROT2, stronger effect = lower value 1.01 | locus YDL005C, strain med2, stronger effect = lower value 0.977 | locus YDL074C, strain BRE1, stronger effect = lower value 0.847 | locus YDL101C, strain DUN1, stronger effect = lower value 0.955 | locus YDL185W, strain tfp1, stronger effect = lower value 1 | locus YER002W, strain NOP16, stronger effect = lower value 1.04 | locus YER110C, stronger effect = lower value 1.01 | locus YER155C, strain BEM2, stronger effect = lower value 1.01 | locus YGL167C, strain pmr1, stronger effect = lower value 1.03 | locus YGL240W, strain doc1, stronger effect = lower value 0.901 | locus YGR229C, strain SMI1, stronger effect = lower value 0.948 | locus YHR013C, strain ard1, stronger effect = lower value 0.846 | locus YHR094C, strain hxt1, stronger effect = lower value 0.944 | locus YIL073C, strain SPO22, stronger effect = lower value 0.762 | locus YJL134W, strain LCB3, stronger effect = lower value 1.04 | locus YJL168C, strain set2, stronger effect = lower value 1.02
